Records with an inconclusive call do not appear. Active and inactive are the calls of the source. Rule for the calls: active = hit-call score of the fitted dose curve at least 0.9, where 1 is the maximum; inconclusive = response in the unintended direction; inactive = score below 0.9.

The experiment in a line: TOX21_PR_LUC_Followup_Antagonist_viability: Viability Assessment in the Tox21 HEK293 Progesterone Receptor (PR) Antagonism Luciferase Follow-Up Assay (AID 2283940). The text has this:
TOX21_PR_LUC_Followup is a secondary assay for specificity for the TOX21_PR_BLA_Agonist assay. To differentiate true PR agonists from cytotoxic substances, this follow up assay is multiplexed with a cell viability assay.TOX21_PR_LUC_Followup_Antagonist_viability is an assay readout measuring cellular ATP content and detected with CellTiter-Glo Luciferase-coupled ATP quantitation.TOX21_PR_LUC_Followup_Antagonist_viability used a type of viability reporter where loss-of-signal activity can be used to understand changes in the cell viability. Furthermore, this assay endpoint can be referred to as a secondary readout, because this assay has produced multiple assay endpoints where this one serves a viability function. To generalize the intended target to other relatable targets, this assay endpoint is annotated to the cell cycle intended target family, where the subfamily is cytotoxicity.
Quality Control Precautions: Maintain cells below 85-90% confluence in culture medium. For assay purpose, the cells should be cultured in assay medium with 10% charcoal stripped FBS for 5 days with alternate day medium changed to fresh medium. Especially while in assay culture, the cells should not reach more than 85% confluence as they would become harder to detach if they reach over confluence.Assay Protocol: HEK293-PR-A-luc cells were dispensed at 3,000 cells/5 uL/well of culture medium into white wall/solid-bottom 1536-well plates using a Multidrop Combi (ThermoFisher Scientific, Waltham, MA) dispenser. After the assay plates were incubated at 37C and […] for 5 h, 23 nL of compounds dissolved in DMSO, positive controls or DMSO only was transferred to the assay plate by a Pintool station (Kalypsys, San Diego, CA). The plates were incubated at 37C and […] for 16 h. Then 4 uL of ONE-Glo reagent (Promega, Madison, WI) was added to each plate using a BioRAPTR Flying Reagent Dispenser (FRD) workstation (Beckman Coulter, Indianapolis, IN, USA) and luminescence was quantified on a ViewLux (PerkinElmer, Shelton, CT) plate reader after 30 min incubation at room temperature.
On to `O=C(Nc1ccc(Cl)c(Cl)c1)C1CC1`, for which the result was inactive.

With `C#C[C@]1(O)CC[C@H]2[C@@H]3CCc4cc(OC5CCCC5)ccc4[C@H]3CC[C@@]21C`, the compound was classed as inactive.

Take `c1ccc2c(c1)CCc1ccccc1N2`: the outcome was inactive.

For `COC(=O)C1=C(C)NC(C)=C(C(=O)OCC(C)=O)C1c1ccccc1[N+](=O)[O-]` (stereo not given), the result was inactive.

As to `N#C/C(=C1/SC[C@@H](c2ccc(Cl)cc2Cl)S1)n1ccnc1`, the compound was called inactive.

With `C[C@]12C=CC(=O)C=C1[C@@H](F)C[C@@H]1[C@@H]2[C@@H](O)C[C@@]2(C)[C@H]1CC[C@]2(O)C(=O)CO`, the compound was classed as inactive.

For `C=C1C(CCl)(CCl)C2(Cl)C(Cl)C(Cl)C1(Cl)C2(Cl)Cl` (stereo not given), the outcome was inactive.

Regarding `Oc1ccc2c(c1)Cc1ccccc1-2`, the outcome was inactive.

For the compound `CCCCN1CCCC1C(=O)Nc1c(C)cc(C)cc1C` (stereo not given), the result was inactive.

Take `CC(C)C[C@H](NC(=O)[C@H](Cc1ccccc1)NC(=O)c1cnccn1)B(O)O`: the compound was called inactive.

As to `c1cc[c]([Bi]([c]2ccccc2)[c]2ccccc2)cc1`, the call was inactive.

Consider `C[C@@H]1C[C@H]2[C@@H]3C[C@H](F)C4=CC(=O)C(Cl)=C[C@]4(C)[C@@]3(F)[C@@H](O)C[C@]2(C)[C@@]1(O)C(=O)CO`, for which the call was inactive.

In the case of `CC1(C)CCC(C)(C)c2cc(NC(=O)c3ccc(C(=O)O)cc3)ccc21`, the result was inactive.

As for `O=C1Nc2ccc(Cl)cc2[C@@](C#CC2CC2)(C(F)(F)F)O1`, the compound was called inactive.

As to `CC(COc1ccccc1)N(CCCl)Cc1ccccc1` (stereo not given), the call was inactive.

For the compound `CCn1c2ccccc2c2cc([N+](=O)[O-])ccc21`, the compound was called inactive.

With `C[C@]12CCC(=O)C=C1CC[C@@H]1[C@@H]2CC[C@@]2(C)[C@H]1CC[C@]2(O)C(=O)CO`, the result was inactive.

With `CCOC(=O)C1=C(C)NC(C)=C(C(=O)OC)C1c1cccc([N+](=O)[O-])c1` (stereo not given), the compound was classed as inactive.

Regarding `CN(C1CCCCC1)S(=O)(=O)c1ccccc1N`, the compound was called inactive.

`COCCOC(=O)C1=C(C)NC(C)=C(C(=O)OC(C)C)C1c1cccc([N+](=O)[O-])c1` (stereo not given): the compound was classed as inactive.

Turning to `NC(=O)n1c(O)c(C(=O)c2cccs2)c2cc(Cl)ccc21`, the compound was classed as inactive.

As for `C[C@H]1C[C@H]2[C@@H]3CCC4=CC(=O)C=C[C@]4(C)[C@@]3(F)[C@@H](O)C[C@]2(C)[C@@]1(O)C(=O)CO`, the outcome was inactive.

For `CC(=O)OCC(=O)[C@@]1(O)CC[C@H]2[C@@H]3CCC4=CC(=O)C=C[C@]4(C)[C@@]3(F)[C@@H](O)C[C@@]21C`, the result was inactive.

`CCC(=C(CC)c1ccc(O)cc1)c1ccc(O)cc1`: the compound was classed as inactive.

On to `C[C@H]1C[C@H]2[C@@H]3CCC4=CC(=O)C=C[C@]4(C)[C@@]3(Cl)[C@@H](O)C[C@]2(C)[C@@]1(O)C(=O)CO`, for which the compound was classed as inactive.

For the compound `CC(C)C[C@H](NC(=O)[C@H](CCc1ccccc1)NC(=O)CN1CCOCC1)C(=O)N[C@@H](Cc1ccccc1)C(=O)N[C@@H](CC(C)C)C(=O)[C@@]1(C)CO1`, the compound was classed as inactive.

For `C[C@]12CCC(=O)C=C1C=C[C@@H]1[C@@H]2CC[C@@]2(C)[C@H]1CC[C@@]21CCC(=O)O1`, the call was inactive.

For `C[C@]12CCC(=O)C=C1[C@@H]1C[C@@H]1[C@H]1[C@@H]3[C@@H]4C[C@@H]4[C@@]4(CCC(=O)O4)[C@@]3(C)CC[C@@H]12`, the outcome was inactive.

Consider `Cc1ccc(/C=N/n2c(-c3ccccc3)csc2=S)cc1`, for which the call was inactive.

Regarding `COC(=O)C1=C(C)NC(C)=C(C(=O)OCCN2CCN(C(c3ccccc3)c3ccccc3)CC2)C1c1cccc([N+](=O)[O-])c1` (stereo not given), the result was inactive.

For `COCCOC(=O)C1=C(C)NC(C)=C(C(=O)OC/C=C/c2ccccc2)C1c1cccc([N+](=O)[O-])c1` (stereo not given), the outcome was inactive.

Consider `COC(=O)C1=C(C)NC(COC(N)=O)=C(C(=O)OC(C)C)C1c1cccc(Cl)c1Cl` (stereo not given), for which the call was inactive.

On to `Nc1ccccc1S(=O)(=O)c1ccccc1`, for which the result was inactive.

As for `Oc1ccc(N=Nc2ccccc2)cc1`, the result was inactive.

With `CC(=O)OCC(=O)[C@@]1(O)CC[C@H]2[C@@H]3CCC4=CC(=O)C=C[C@]4(C)[C@H]3[C@@H](O)C[C@@]21C`, the result was inactive.

Source of the values: PubChem BioAssay (EPA / NIEHS).
